Several values for one entry are separate records, joined by “and”; a condition that tells them apart may be missing. Identical values can stand only once. Records with an inconclusive call do not appear. Activity calls are given as the source filed them. Unless noted, calls come from the whole dose curve; as a rule, active = well fitted curve in the direction sought with a large enough effect in the repeat runs; inconclusive = weak or mixed curves; inactive = no such curve, though single readings can be large; an effect the other way counts as inactive or inconclusive.
Legend:
[1] = qHTS assay to identify small molecule antagonists of the glucocorticoid receptor (GR) signaling pathway - cell viability counter screen (AID 720693); note: nearly all actives have a fitted effect of over 55% in size; note: potency is the fitted concentration of half-maximal effect
[2] = qHTS assay for identifying genotoxic compounds that show differential cytotoxicity against isogenic chicken DT40 cell lines with known DNA damage response pathways - wild type cell line (AID 743012); note: nearly all actives have a fitted effect of over 60% in size; note: potency is the fitted concentration of half-maximal effect
Procedure, shortened: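 Wild type DT40, 300 cells/well, ~0.5 h settle at 37 C/5% CO2; compounds in DMSO added by pintool; 40 h at 37 C/5% CO2; CellTiter-Glo, 30 min RT; luminescence.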

[3] = qHTS assay for identifying genotoxic compounds that show differential cytotoxicity against isogenic chicken DT40 cell lines with known DNA damage response pathways - Rev3 mutant cell line (AID 743014); note: nearly all actives have a fitted effect of over 55% in size; note: potency is the fitted concentration of half-maximal effect
[4] = qHTS assay for identifying genotoxic compounds that show differential cytotoxicity against isogenic chicken DT40 cell lines with known DNA damage response pathways - Rad54/Ku70 mutant cell line (AID 743015); note: nearly all actives have a fitted effect of over 60% in size; note: potency is the fitted concentration of half-maximal effect
[5] = qHTS assay to identify small molecule antagonists of the androgen receptor (AR) signaling pathway - cell viability counter screen (AID 743033; note: nearly all actives have a fitted effect of over 45% in size; note: potency is the fitted concentration of half-maximal effect)
[6] = target: Androgen receptor (Homo sapiens) (UniProt P10275); assay: qHTS assay to identify small molecule antagonists of the androgen receptor (AR) signaling pathway (AID 743035; active = well fitted inhibition curve with a large enough effect in the signal ratio in the repeat runs, not every such curve was filed as active; the % refers to the signal ratio; note: potency is the fitted concentration of half-maximal effect)
Procedure, shortened: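 Fluorescence from a beta-lactamase FRET substrate (LiveBLAzer B/G, 2 h, room temperature) measured inhibition of R1881-stimulated signaling in GeneBLAzer AR-UAS-bla HEK293 cells exposed to compound for 16 h at 37C.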

[7] = target: Androgen receptor (Homo sapiens) (UniProt P10275); assay: qHTS assay to identify small molecule agonists of the androgen receptor (AR) signaling pathway using the MDA cell line (AID 743040; note: nearly all actives have a fitted effect of over 20% in size)
Procedure, shortened: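 Human breast carcinoma MDA-kb2 reporter cells (MMTV-luc, AR/GR elements) were treated for 16 h at 37C in 0% CO2 following a 5 h settling period. Signal was quantified by ONE-Glo luminescence.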

[8] = target: Androgen receptor (Homo sapiens) (UniProt P10275); assay: qHTS assay to identify small molecule antagonists of the androgen receptor (AR) signaling pathway using the MDA cell line (AID 743042; note: nearly all actives have a fitted effect of over 55% in size; note: potency is the fitted concentration of half-maximal effect)
Procedure, shortened: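 MDA-kb2 breast carcinoma cells carrying MMTV-luciferase (AR/GR responsive) were co-treated with compounds and the agonist R1881 for 16 h at 37C. Inhibition read as ONE-Glo luminescence; CellTiter-Fluor fluorescence measured in parallel for cytotoxicity.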

[9] = target: Androgen receptor (Homo sapiens) (UniProt P10275); assay: qHTS assay to identify small molecule agonists of the androgen receptor (AR) signaling pathway (AID 743036; active = well fitted activation curve with a large enough effect in the signal ratio in the repeat runs, with a control signal flat, not every such curve was filed as active; the % refers to the signal ratio)
Procedure, shortened: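 Agonist activity was scored by beta-lactamase reporter fluorescence in stably transfected HEK293 cells exposed to compounds for 16 h at 37C and 5% CO2. Substrate loading took 2 h at room temperature.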

[10] = qHTS assay to identify small molecule antagonists of the androgen receptor (AR) signaling pathway using the MDA cell line - cell viability counter screen (AID 743041; note: nearly all actives have a fitted effect of over 45% in size; note: potency is the fitted concentration of half-maximal effect)
Procedure, shortened: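 Same-well cytotoxicity was assessed by CellTiter-Fluor in MDA-kb2 AR-luc cells after 16 h of compound treatment under R1881 agonism.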

Measured: Potency

Sequence of Androgen receptor (Homo sapiens) (P10275 whole entry, looked up): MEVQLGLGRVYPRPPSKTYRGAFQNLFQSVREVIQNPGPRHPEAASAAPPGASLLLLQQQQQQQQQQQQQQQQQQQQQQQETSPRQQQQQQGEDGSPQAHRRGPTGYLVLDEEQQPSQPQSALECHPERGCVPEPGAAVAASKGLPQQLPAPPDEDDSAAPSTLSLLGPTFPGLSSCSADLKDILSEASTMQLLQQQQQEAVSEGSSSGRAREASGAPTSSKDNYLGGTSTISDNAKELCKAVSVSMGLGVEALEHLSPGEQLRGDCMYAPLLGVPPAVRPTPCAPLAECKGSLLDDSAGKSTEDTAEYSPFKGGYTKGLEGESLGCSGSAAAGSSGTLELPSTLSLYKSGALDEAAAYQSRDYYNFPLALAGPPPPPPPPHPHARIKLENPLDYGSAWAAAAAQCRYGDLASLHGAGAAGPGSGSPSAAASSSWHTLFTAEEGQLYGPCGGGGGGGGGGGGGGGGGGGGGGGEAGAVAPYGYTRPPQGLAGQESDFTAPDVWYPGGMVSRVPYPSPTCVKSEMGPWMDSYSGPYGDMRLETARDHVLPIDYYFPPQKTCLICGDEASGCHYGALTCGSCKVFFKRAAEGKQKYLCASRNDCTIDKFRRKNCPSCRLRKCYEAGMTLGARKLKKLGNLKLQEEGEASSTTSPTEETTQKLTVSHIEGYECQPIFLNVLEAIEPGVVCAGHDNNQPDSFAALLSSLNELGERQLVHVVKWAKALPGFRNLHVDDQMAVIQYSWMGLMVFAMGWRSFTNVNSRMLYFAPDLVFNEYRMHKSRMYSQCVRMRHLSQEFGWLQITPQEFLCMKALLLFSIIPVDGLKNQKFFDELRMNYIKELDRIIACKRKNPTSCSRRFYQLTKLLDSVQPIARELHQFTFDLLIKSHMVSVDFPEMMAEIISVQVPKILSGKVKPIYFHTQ

CC[C@H]1O[C@]2(CC[C@@H]1C)C[C@@H]1C[C@@H](C/C=C(\C)C[C@@H](C)/C=C/C=C3\CO[C@@H]4[C@H](O)C(C)=C[C@@H](C(=O)O1)[C@]34O)O2
inactive: [5]
active: [1] 13.7 µM | [2] 6.06 µM | [3] 6.8 µM | [4] 6.06 µM

Nc1c2ccccc2nc2ccccc12
active: [1] 16.9 µM and 15.3 µM | [2] 2.11 µM and 4.27 µM | [3] 2.66 µM and 2.14 µM | [4] 944 nM and 677 nM

O=C(OC[C@H]1O[C@@H](OC(=O)c2cc(O)c(O)c(OC(=O)c3cc(O)c(O)c(O)c3)c2)[C@H](OC(=O)c2cc(O)c(O)c(OC(=O)c3cc(O)c(O)c(O)c3)c2)[C@@H](OC(=O)c2cc(O)c(O)c(OC(=O)c3cc(O)c(O)c(O)c3)c2)[C@@H]1OC(=O)c1cc(O)c(O)c(OC(=O)c2cc(O)c(O)c(O)c2)c1)c1cc(O)c(O)c(OC(=O)c2cc(O)c(O)c(O)c2)c1
active: [1] 16.9 µM | [2] 5.96 µM | [3] 10.6 µM and 16.5 µM | [4] 11.9 µM | [5] 19 µM

CCN(CC)CCCC(C)Nc1c2ccc(Cl)cc2nc2ccc(OC)cc12 (stereo unspecified)
active: [2] 5.31 µM | [3] 5.96 µM | [4] 6.68 µM
inactive: [1] | [5]

Cc1cccc(CN2CCN(C(c3ccccc3)c3ccc(Cl)cc3)CC2)c1 (stereo unspecified)
active: [2] 9.02 µM | [3] 5.07 µM | [4] 9.02 µM
inactive: [1] | [5]

COc1cccc2c1C(=O)c1c(O)c3c(c(O)c1C2=O)C[C@@](O)(C(=O)CO)C[C@@H]3O[C@H]1C[C@H](N)[C@H](O[C@@H]2CCCCO2)[C@H](C)O1
active: [1] 21.3 µM | [2] 0.188 µM | [3] 0.237 µM | [4] 0.0298 µM | [6] 8.49 µM | [8] 4.22 µM
inactive: [5] | [7]

N#CSc1ccc(N)c([N+](=O)[O-])c1
inactive: [7]
active: [1] 55.3 µM | [2] 12.3 µM | [3] 6.9 µM | [4] 9.75 µM | [5] 24.7 µM | [6] 43.9 µM | [8] 61.5 µM

CCCCN1CCCC[C@H]1C(=O)Nc1c(C)cccc1C
not listed: [6] | [8]
inactive: all other assays above

CCCCCCCCCCCCCC[P+](CCCC)(CCCC)CCCC (tested in a mixture with another compound)
active: [1] 8.76 µM | [2] 0.388 µM | [3] 0.218 µM | [4] 0.218 µM | [5] 0.983 µM | [6] 1.75 µM | [10] 5.48 µM | [8] 3.46 µM
inactive: [7]

N=C1N=C(N)c2cc3ccccc3cc21
active: [1] 21.9 µM | [2] 9.69 µM | [3] 27.3 µM

CCN(CCC#N)c1ccc(N=Nc2c(Cl)cc([N+](=O)[O-])cc2Cl)cc1
active: [2] 13.7 µM | [3] 10.9 µM | [4] 17.2 µM
inactive: [1]

O=c1cc(-c2ccc(O)cc2)oc2cc(O)cc(O)c12
active: [1] 49 µM | [2] 27.3 µM | [3] 69.5 µM and 27.3 µM | [4] 31 µM and 13.7 µM
inactive: [5]

CS(=O)(=O)CCNCc1ccc(-c2ccc3ncnc(Nc4ccc(OCc5cccc(F)c5)c(Cl)c4)c3c2)o1
not listed: [9] | [10]
inactive: all other assays above

CCCC(C)c1ccccc1O (stereo unspecified)
inactive: [1]
active: [2] 48.6 µM | [3] 24.3 µM

NNc1nc(-c2ccc([N+](=O)[O-])cc2)cs1
active: [1] 43.6 µM | [2] 6.11 µM | [3] 1.72 µM | [4] 4.33 µM | [5] 30.9 µM | [6] 24.5 µM | [10] 61.1 µM | [8] 48.6 µM
inactive: [7]

O=CC=C(c1ccccc1)c1ccccc1
inactive: [1]
active: [2] 38.9 µM | [3] 27.5 µM | [4] 17.4 µM | [5] 22.1 µM

Cc1[nH]nc2c1N=C(c1ccccc1Cl)c1cc([N+](=O)[O-])ccc1N2
active: [1] 19.5 µM | [2] 0.386 µM | [3] 0.386 µM | [4] 0.486 µM | [5] 43.6 µM

CC(C)n1nc(-c2cc3cc(O)ccc3[nH]2)c2c(N)ncnc21
active: [1] 9.52 µM | [2] 0.841 µM | [3] 2.37 µM | [4] 0.944 µM

Cc1cc(N)c(S(=O)(=O)O)cc1Cl
inactive: [1] | [2] | [3] | [4] | [5]

C=CC(=O)OCC(CO)(COC(=O)C=C)COC(=O)C=C
active: [1] 6.19 µM and 11 µM | [2] 1.73 µM and 2.17 µM | [3] 1.22 µM and 2.43 µM | [4] 1.37 µM and 1.72 µM | [5] 6.94 µM and 11 µM | [6] 3.9 µM and 4.9 µM | [10] 17.3 µM and 27.3 µM | [8] 2.18 µM and 3.86 µM
inactive: [7]

CCCCCCCCCCC=O
not listed: [9]
inactive: all other assays above

Cc1ccc(O)c2ncccc12
inactive: [1] | [9] | [7]
active: [2] 2.11 µM | [3] 2.98 µM | [4] 4.73 µM | [5] 16.9 µM | [6] 26.8 µM | [10] 18.8 µM | [8] 13.3 µM

Reference: PubChem BioAssay (Tox21)
